Assay outcomes (PubChem BioAssay)
PKM2 act: increases activity of human pyruvate kinase M2. Potency, µM (highest dose often 57.5 µM), actives largely listed as activators. P14618. AID 1631. hit rate 0.34% among 260,000. purified PKM2, Kinase-Glo ATP luminescence, activation; response scale: 0% is enzyme alone, no compound; also: nearly all actives have a fitted effect of over 55% in size
Target sequence (P14618 whole entry, looked up): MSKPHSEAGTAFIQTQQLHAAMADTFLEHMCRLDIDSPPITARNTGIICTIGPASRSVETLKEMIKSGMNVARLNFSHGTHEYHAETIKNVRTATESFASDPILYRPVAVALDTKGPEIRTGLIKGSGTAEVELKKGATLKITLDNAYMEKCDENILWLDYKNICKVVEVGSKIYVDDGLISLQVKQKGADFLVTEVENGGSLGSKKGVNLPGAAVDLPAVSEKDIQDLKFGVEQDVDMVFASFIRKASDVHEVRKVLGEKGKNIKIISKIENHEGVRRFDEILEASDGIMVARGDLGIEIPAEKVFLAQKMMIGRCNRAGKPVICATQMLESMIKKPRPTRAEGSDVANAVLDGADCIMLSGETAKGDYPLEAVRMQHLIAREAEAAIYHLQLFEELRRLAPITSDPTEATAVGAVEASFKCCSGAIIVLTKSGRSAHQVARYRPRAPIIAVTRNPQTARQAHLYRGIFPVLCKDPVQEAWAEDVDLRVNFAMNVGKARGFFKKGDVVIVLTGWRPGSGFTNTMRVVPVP
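ATP formation by purified human PK-M2, quantified via coupled luciferase luminescence after 1 h at room temperature with 0.1 mM ADP and 0.5 mM PEP final.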
EPAC1 ag: activates human EPAC1 exchange factor; hit rate 0.073% among 360,000; Potency, µM (titrated, usually from 154 µM), hits mostly activators; AID 720707; EPAC1 agonist qHTS, biochemical assay; response scale: 100% = response to 6.5 mM cAMP; also: nearly all actives have a fitted effect of over 60% in size
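Normalized to 6.5 mM cAMP, activity reflects EPAC1-catalysed release of BODIPY-GDP from Rap1B, followed kinetically over 30 min at 480 nm excitation, 540 nm emission. Reaction contained 100 nM EPAC1, 250 nM Rap1B-BODIPY-GDP, 50 uM GDP.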
EPAC2 antag: blocks human EPAC2 exchange factor; Q8WZA2; EPAC2 GEF exchange of Rap1B-BODIPY-GDP, fluorescence; Potency, µM (highest dose often 114 µM), usual class: inhibitors; hit rate 0.18% among 360,000; AID 720708; also: nearly all actives have a fitted effect of over 45% in size
EPAC1 antagonist: antagonists of human EPAC1; hit rate 0.14% among 360,000; EPAC1 GEF assay, Rap1b-BODIPY-GDP exchange fluorescence; Potency, µM (doses to about 115 µM), usual class: inhibitors; O95398; also: nearly all actives have a fitted effect of over 50% in size
EPAC2 ag: EPAC2 (human) agonism; Q8WZA2; EPAC2 activation, biochemical qHTS; response scale: 100% = 6.5 mM cAMP response; Potency, µM (top dose mostly 154 µM), most hits filed as activators; hit rate 0.079% among 360,000; also: nearly all actives have a fitted effect of over 50% in size
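Setup: EPAC2 100 nM, labeled Rap1B complex 250 nM, free GDP 50 uM. Compound titrations pinned in, brief spin, 5 min room temperature incubation. Kinetic fluorescence read over 30 min, normalized to 6.5 mM cAMP.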
IL2 activator: activates IL-2 in a cell-based reporter assay; IL-2 activation reporter assay, cell-based qHTS; stimulated with anti-CD3/CD4/CD28 beads; in transgenic mouse T cells; activation, % (series mostly up to about 46 µM); hit rate 0.065% among 360,000; AID 652025; in the data active = activation above about 50%; inconclusive = mostly about 30% to 49%
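Unstimulated transgenic mouse T cells; 60-min compound exposure; bead-based TCR/CD4/CD28 stimulation; 18 h culture, 37 degrees C; dual fluorescence (EGFP, DsRed) plate cytometry.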
Of the large screens only hits and unclear results are named; the others gave an inactive call. Compounds with a hit are over-represented: about 0.64% of the library has one in this group of screens. Unless noted, calls follow the shape of the dose curve; as a rule, active = well fitted curve in the direction sought with a large enough effect; inconclusive = small, poorly fitted or top-dose-only effect, or another doubt; inactive = no such curve, though single readings can be large; an effect the other way counts as inactive or inconclusive.

COc1ccc(NC(=O)CSc2ccc3c4c(cccc24)C(=O)c2ccccc2-3)cc1	IL2 activator 184
CSc1ccccc1NC(=O)c1noc(C)c1[N+](=O)[O-]	none (no result: PKM2 act)
COc1cc2cc(Oc3ccc4ccc(=O)oc4c3)c(=O)oc2cc1OC(C)=O	none
Brc1ccccc1C1CC(c2ccccc2)=Nc2ccccc2N1 (configuration not stated)	none
CCOC(=O)C1=C(C)Nc2nnnn2C1c1cccc(OC)c1OC (configuration not stated)	PKM2 act 16µM
O=c1[nH]c(N/N=C/c2cc3c(cc2[N+](=O)[O-])OCO3)nc2ccccc12	PKM2 act 39.8µM
O=S(=O)(Nc1ccccc1-c1ccccc1)c1ccccc1	EPAC2 antag 50µM (no result: PKM2 act)
O=C(Nc1cccc(Cl)c1)N(Cc1nc2ccccc2c(=O)[nH]1)C1CCCC1	none
Cn1cc(C(=O)C(=O)N2CCCCC2)c2ccccc21	EPAC1 ag 40µM, EPAC2 ag inconclusive (no result: PKM2 act)
CC(C)(C)NC(=O)NC(=O)CN1CCN(S(=O)(=O)c2ccc3c(c2)CCCC3)CC1	EPAC1 ag 56µM (no result: PKM2 act)
COc1cccc(OC)c1-c1nn2c(-c3cc(-c4ccccc4)n[nH]3)nnc2s1	EPAC1 ag inconclusive, EPAC2 antag 11µM, EPAC1 antagonist 40µM, EPAC2 ag inconclusive
N#C/C(=C\c1cccs1)c1nc2ccccc2[nH]1	none
Cc1cc2[nH]c(=O)c(=O)[nH]c2cc1S(=O)(=O)Nc1cccc(Cl)c1C	PKM2 act 15.8µM
Cn1c(=O)oc2cc(S(=O)(=O)Nc3ccc(Cl)cc3)ccc21	PKM2 act inconclusive
COc1cccc(CN(C)C(=O)CSCC(=O)Nc2cccc(C)c2)c1OC	none (no result: PKM2 act)
COc1ccc(C(O)c2nc(-c3ccoc3)cs2)cc1 (configuration not stated)	none (no result: PKM2 act)
COc1ccccc1C(=O)NNC(=O)CCCN1C(=O)/C(=C/c2cccs2)SC1=S	EPAC2 ag 100µM
O=S(=O)(O)c1ccc(NN=Cc2ccccc2O)cc1	EPAC2 antag 22.4µM (no result: PKM2 act)
COc1cc(/C=C(\C#N)c2nc3ccccc3s2)cc([N+](=O)[O-])c1O	EPAC2 antag inconclusive, EPAC1 antagonist 79µM
CC(=O)Nc1ccc(/C=N/NC(=O)c2cc(-c3ccco3)nc3ccccc23)cc1	none
Cc1cc(C)c2c(=O)n(CC(=O)N3CCC(Cc4ccccc4)CC3)sc2n1	PKM2 act 1.6µM (no result: EPAC1 ag, EPAC2 antag, EPAC1 antagonist, EPAC2 ag, IL2 activator)
O=C(CCC(=O)N1CCN(c2ccccn2)CC1)c1ccc(Cl)s1	none (no result: PKM2 act)
O=C(O)c1cccc(Cn2c(Cl)c(/C=N/NC(=O)c3cc4ccccc4cc3O)sc2=O)c1	PKM2 act 31.6µM, EPAC1 antagonist inconclusive
O=C(O)CSc1nnc(-c2cccc(S(=O)(=O)N3CCOCC3)c2)n1-c1cccc(Cl)c1	none
CN1CCN(CCCN2c3ccccc3Sc3ccc(Cl)cc32)CC1	EPAC2 antag 13µM
CCOc1cc(/C=C2\SC(=O)N(CC(=O)Nc3ccccc3F)C2=O)cc([N+](=O)[O-])c1O	PKM2 act inconclusive, EPAC2 antag inconclusive, EPAC1 antagonist inconclusive
O=C1CCCN1CCC12CC3CC(CC(C3)C1)C2	PKM2 act 40µM
Cc1cccc(S(=O)(=O)NC(=O)C2(C)CCN2C(=O)Cc2cc(F)ccc2F)c1 (configuration not stated)	EPAC1 antagonist 100µM (no result: PKM2 act)
O=C(CSc1ccc2c(c1)OCCO2)Nc1cccnc1	none
C/C(=C\c1ccc(C)o1)C(=O)c1c(C)cc(C)[nH]c1=O	PKM2 act 10µM
CN1/C(=C/C=C(/C#N)C(N)=O)C(C)(C)c2ccccc21	none
Cc1cc(C(=O)Nc2cc(C(C)(C)C)on2)c(C)o1	none
CCOC(=O)CC1C(=O)NCCN1C(=O)c1ccc(F)cc1F (configuration not stated)	none
O=C(NCC1CCN(C(=O)c2c(F)c(F)c(F)c(F)c2F)CC1)c1c(F)c(F)c(F)c(F)c1F	none
Cc1nnc(NC(=O)C23CC4CC(CC(C4)C2)C3)s1	none (no result: PKM2 act)
CCc1ccc(C=C2SC(=S)N(CCCC(=O)Nc3ccc(C(=O)O)cc3)C2=O)cc1	EPAC1 antagonist inconclusive (no result: PKM2 act)
Cc1ccc(SCC(=O)OCC(=O)N(C)CC(=O)Nc2ccc(F)cc2)cc1C	EPAC1 ag 126µM (no result: PKM2 act)
